Measurements taken from the antibiotic and cytotoxicity screens of Wong et al. (2023).
About 3,300 (8.5%) of roughly 39,000 compounds were called active. This is one part of a sample in which actives are shown more often than they occur.

The compounds below were run on HepG2 (assay: cytotoxicity call (relative viability < 0.9)). Settings: 10 µM.

Row | SMILES | cytotoxicity call
1 | C[C@@H]1CN([C@@H](C)CO)C(=O)c2cc(NC(=O)Nc3ccc(C(F)(F)F)cc3)ccc2O[C@@H](C)CCCCO[C@@H]1CN(C)CC1CCCCC1 | active
2 | C[C@@H]1CN([C@@H](C)CO)C(=O)c2cc(NS(=O)(=O)c3cn(C)cn3)ccc2O[C@@H](C)CCCCO[C@H]1CN(C)Cc1ccc(C(F)(F)F)cc1 | inactive
3 | C[C@@H]1CN([C@@H](C)CO)C(=O)c2ccccc2-c2ccccc2CO[C@H]1CN(C)C(=O)c1cc(Cl)cc(Cl)c1 | inactive
4 | O=C(C[C@@H]1C[C@@H]2c3cc(NC(=O)c4ccc5c(c4)OCO5)ccc3O[C@@H]2[C@H](CO)O1)NCc1ccccn1 | inactive
5 | O=C(C[C@H]1CC[C@@H]2[C@H](COC[C@H](O)CN2S(=O)(=O)c2cccc(Cl)c2)O1)NC1Cc2ccccc2C1 | inactive
6 | c1ccc([C@@H]2CCC[C@H](c3ccccc3)S2)cc1 | inactive
7 | O=C(O)CC(O)(CC(=O)O)C(=O)O [listing 1 of 2 here] | inactive
8 | O=C(Oc1cc(O)cc2c1C[C@@H](OC(=O)c1cc(O)c(O)c(O)c1)[C@@H](c1cc(O)c(O)c(O)c1)O2)c1cc(O)c(O)c(O)c1 | inactive
9 | CC1=CC(=O)N(c2ccn(C)n2)C1=O | inactive
10 | C[C@H](CO)N1C[C@H](C)[C@@H](CN(C)C(=O)Nc2cccc3ccccc23)Oc2c(NS(=O)(=O)c3ccc(F)cc3)cccc2C1=O | inactive
11 | C[C@@H]1CN([C@@H](C)CO)C(=O)c2cccc(NC(=O)c3nc4ccccc4s3)c2O[C@H]1CN(C)CC1CCCCC1 | inactive
12 | C[C@@H]1CN([C@@H](C)CO)C(=O)c2cc(NS(=O)(=O)c3ccc(Cl)cc3)ccc2O[C@@H](C)CCCCO[C@H]1CN(C)Cc1ccccc1 | inactive
13 | C[C@@H]1CN([C@@H](C)CO)C(=O)Cc2cc(NS(C)(=O)=O)ccc2O[C@H]1CN(C)C(=O)Nc1ccc(F)cc1 | inactive
14 | CCCCC[C@@H](C[C@@H](CC(=O)O)O[C@H]1O[C@@H](CO)[C@@H](O[C@H]2O[C@@H](CO)[C@@H](O)[C@@H](O)[C@@H]2O)[C@@H](O)[C@@H]1O)OC(=O)C[C@H](O)C[C@H](CCCCC)O[C@H]1O[C@@H](CO)[C@@H](O)[C@@H](O)[C@@H]1O | inactive
15 | O=C(N[C@@H](c1ccc(-c2ccccc2)cc1)c1cnccn1)C1CCN(CCCOc2ccccc2)CC1 | active
16 | Cc1noc(C)c1S(=O)(=O)Nc1ccc2c(c1)C(=O)N([C@@H](C)CO)C[C@H](C)[C@H](CN(C)S(C)(=O)=O)O2 | inactive
17 | COc1ccccc1C#Cc1ccc2c(c1)O[C@@H](CN(C)Cc1cncnc1)[C@H](C)CN([C@H](C)CO)S2(=O)=O | inactive
18 | Cc1cc(C(=O)Nc2cccc3c2O[C@H](CN(C)Cc2ccccc2)[C@@H](C)CN([C@@H](C)CO)C3=O)n(C)n1 | inactive
19 | O=C(/C=C/c1ccc(O)c(O)c1)O[C@@H]1C[C@](O)(C(=O)O)C[C@@H](OC(=O)/C=C/c2ccc(O)c(O)c2)[C@H]1OC(=O)/C=C/c1ccc(O)c(O)c1 | inactive
20 | NC(=O)c1ccc2nc(-c3ccc(C4(N)CCC4)cc3)c(-c3ccccc3)n2n1 | inactive
21 | COc1ccc(NC(=O)Nc2ccc3c(c2)C(=O)N([C@H](C)CO)C[C@H](C)[C@@H](CN(C)C(=O)Nc2ccc(C(F)(F)F)cc2)OCCCC[C@H](C)O3)cc1 | inactive
22 | C[C@@H]1CCCCO[C@H](CN(C)S(=O)(=O)c2ccc(F)cc2)[C@H](C)CN([C@@H](C)CO)C(=O)c2cc(NC(=O)NC3CCCCC3)ccc2O1 | inactive
23 | C[C@@H]1CCCCO[C@H](CN(C)Cc2ccc(C(=O)O)cc2)[C@H](C)CN([C@H](C)CO)C(=O)c2cc(NS(=O)(=O)c3ccc(Cl)cc3)ccc2O1 | inactive
24 | CO[C@H]1CN(C)C(=O)c2ccc(NC(=O)NC(C)C)cc2OC[C@@H](C)N(Cc2ccc(-c3ccccn3)cc2)C[C@H]1C | inactive
25 | COc1ccc(CCN(C)CCCOc2ccc(S(=O)(=O)c3c(C(C)C)cn4ccccc34)cc2)cc1OC | active

Row | SMILES | cytotoxicity call
26 | C[C@@H]1CCCCO[C@H](CN(C)C(=O)Nc2ccc(C(F)(F)F)cc2)[C@H](C)CN([C@H](C)CO)C(=O)c2cc(NS(=O)(=O)c3ccc(Cl)cc3)ccc2O1 | active
27 | COc1ccc(NC(=O)N(C)C[C@@H]2OCCCC[C@H](C)Oc3ccc(NC(=O)C4CCCCC4)cc3C(=O)N([C@@H](C)CO)C[C@@H]2C)cc1 | inactive
28 | C[C@H]1CCCCO[C@@H](CN(C)C(=O)Nc2ccc(C(F)(F)F)cc2)[C@@H](C)CN([C@@H](C)CO)C(=O)c2cc(N(C)C)ccc2O1 | inactive
29 | O=C(O)CC(O)(CC(=O)O)C(=O)O [listing 2 of 2 here] | inactive
30 | Cc1noc(C)c1S(=O)(=O)N(C)C[C@H]1Oc2ccc(NS(=O)(=O)c3cccs3)cc2CC(=O)N([C@@H](C)CO)C[C@H]1C | inactive
31 | COc1ccc(CN(C)C[C@H]2Oc3ccc(NC(=O)Nc4cccc5ccccc45)cc3C(=O)N([C@@H](C)CO)C[C@H]2C)cc1 | inactive
32 | C[C@@H]1CCCCO[C@H](CN(C)Cc2ccc(C(=O)Nc3ccccc3N)cc2)[C@@H](C)CN([C@H](C)CO)C(=O)c2cc(N(C)C)ccc2O1 | inactive
33 | COCCN(C)C(=O)c1ccc2nnc([C@H]3CN(S(C)(=O)=O)CCN3C)n2c1 | inactive
34 | CO[C@H]1CN(C)C(=O)c2cc(NC(=O)c3ccccc3)ccc2OC[C@@H](C)N(C(=O)CN(C)C)C[C@H]1C | inactive
35 | C#CCOC(=O)[C@@H]1[C@@H](C(=O)O)[C@@H]2C=C[C@@H]1C2 | inactive
36 | C[C@H]1CCCCO[C@@H](CN(C)Cc2ccc(C(F)(F)F)cc2)[C@@H](C)CN([C@@H](C)CO)C(=O)c2cc(NC(=O)Nc3ccc(C(F)(F)F)cc3)ccc2O1 | active
37 | Cc1noc(C)c1NC(=O)Nc1ccc2c(c1)CC(=O)N([C@H](C)CO)C[C@@H](C)[C@@H](CN(C)S(C)(=O)=O)O2 | inactive
38 | C[C@H](CO)N1C[C@H](C)[C@@H](CN(C)Cc2ccc(Oc3ccccc3)cc2)Oc2ccc(NS(=O)(=O)c3ccccc3)cc2C1=O | inactive
39 | CC(C)N1CCN(c2ccc(OCC3COC(Cn4cncn4)(c4ccc(Cl)cc4Cl)O3)cc2)CC1 (centres undefined) | inactive
40 | C[C@@H]1CN([C@H](C)CO)C(=O)c2cccc(NC(=O)c3nc4ccccc4s3)c2O[C@@H]1CN(C)S(=O)(=O)c1cn(C)cn1 | inactive
41 | NC[C@H]1CCCN(C(=O)Nc2ccc(Oc3ccccc3)cc2)C1 | inactive
42 | C[C@H]1CN([C@@H](C)CO)C(=O)c2cccc(NS(C)(=O)=O)c2O[C@H]1CN(C)C(=O)NC1CCCCC1 | inactive
43 | CN(C)CC#Cc1ccc([C@@H]2[C@H]3CN(C(=O)CN(C)C)CCCCN3[C@H]2CO)cc1 | inactive
44 | O=C(C[C@H]1C=C[C@H](NC(=O)c2cccnc2)[C@@H](CO)O1)NCCN1CCCCC1 | active
45 | Cc1ccc(S(=O)(=O)N(C)C[C@@H]2Oc3ccc(NS(=O)(=O)c4c(C)noc4C)cc3C(=O)N([C@H](C)CO)C[C@@H]2C)cc1 | inactive
46 | COc1ccc(C(=O)Nc2ccc3c(c2)C(=O)N(C)[C@@H]2CC[C@@H](CC(=O)NCC4CC4)O[C@@H]2CO3)cc1 | inactive
47 | C[C@H](CO)N1C[C@H](C)[C@H](CN(C)C(=O)Nc2cccc3ccccc23)Oc2ccc(NC(=O)C3CCCCC3)cc2CC1=O | active
48 | CO[C@@H]1CN(C)C(=O)c2cc(NC(C)=O)ccc2OC[C@@H](C)N(S(=O)(=O)c2cn(C)cn2)C[C@H]1C | inactive
49 | COc1cc2c(cc1O)CCN[C@]21CS[C@@H]2c3c(OC(C)=O)c(C)c4c(c3[C@H](COC1=O)N1[C@@H]2[C@H]2c3c(cc(C)c(OC)c3O)C[C@@H]([C@@H]1O)N2C)OCO4 | active
50 | C[C@H]1CN([C@@H](C)CO)C(=O)Cc2cc(NC(=O)CCC(F)(F)F)ccc2O[C@H]1CN(C)Cc1ccc(C(F)(F)F)cc1 | inactive

Row | SMILES | cytotoxicity call
51 | COc1ccc(NC(=O)N(C)C[C@H]2Oc3ccc(NC(=O)Nc4ccc(C(F)(F)F)cc4)cc3CC(=O)N([C@@H](C)CO)C[C@H]2C)cc1 | active
52 | COc1ccc(NC(=O)Nc2ccc3c(c2)C(=O)N([C@H](C)CO)C[C@@H](C)[C@H](CN(C)S(=O)(=O)c2ccc(OC)cc2)OCCCC[C@@H](C)O3)cc1 | active
53 | C[C@@H]1CCCCO[C@@H](CN(C)Cc2ccc(Cl)c(Cl)c2)[C@@H](C)CN([C@H](C)CO)C(=O)c2cc(NC(=O)Nc3ccccc3)ccc2O1 | inactive
54 | COc1ccc(S(=O)(=O)Nc2ccc3c(c2)CC(=O)N([C@H](C)CO)C[C@@H](C)[C@H](CN(C)CC2CC2)O3)cc1 | inactive
55 | C[C@@H]1CN([C@H](C)CO)C(=O)c2cc(C#Cc3ccccc3)cnc2O[C@H]1CN(C)S(=O)(=O)c1ccccc1F | inactive
56 | C[C@H]1CN([C@@H](C)CO)C(=O)c2c(c3ccccc3n2C)-c2ccccc2CO[C@@H]1CN(C)Cc1ccccc1 | inactive
57 | O=C1N[C@@H](Cc2ccccc2)C(=O)N2[C@@H]1C[C@@H](C(=O)NCc1ccc(F)cc1)[C@H]2c1cccc(OCCO)c1 | inactive
58 | C[C@H]1CN([C@@H](C)CO)C(=O)c2c(c3ccccc3n2C)-c2ccccc2CO[C@@H]1CN(C)Cc1cccc(O)c1 | inactive
59 | COc1ccc(-c2cnc3c(c2)C(=O)N([C@@H](C)CO)C[C@@H](C)[C@@H](CN(C)C(=O)Cc2ccccn2)O3)cc1 | inactive
60 | C[C@H](CO)N1C[C@H](C)[C@@H](CN(C)C(=O)Nc2cccc3ccccc23)Oc2ccc(NC(=O)Nc3ccc(C(F)(F)F)cc3)cc2C1=O | inactive
61 | CC(=O)[C@@H](OC(=O)CS(C)(=O)=O)C(=O)NCc1ccccc1 | inactive
62 | C[C@H](CO)N1C[C@H](C)[C@H](CN(C)Cc2ccc(Cl)c(Cl)c2)Oc2ccc(NS(=O)(=O)c3ccc(F)cc3)cc2C1=O | inactive
63 | C[C@H](CO)N1C[C@H](C)[C@@H](CN(C)Cc2ccc(Cl)c(Cl)c2)Oc2ccc(NC(=O)Nc3cccc4ccccc34)cc2CC1=O | inactive
64 | C[C@@H]1CCCCO[C@@H](CN(C)C(=O)Nc2ccccc2)[C@H](C)CN([C@@H](C)CO)C(=O)c2cc(NC(=O)Nc3ccccc3)ccc2O1 | inactive
65 | COc1cc(Nc2c(C#N)cnc3cc(OCCCN4CCN(C)CC4)c(OC)cc23)c(Cl)cc1Cl | active
66 | COc1ccc(S(=O)(=O)N(C)C[C@H]2OCCCC[C@H](C)Oc3ccc(NC(=O)Nc4ccc5c(c4)OCO5)cc3C(=O)N([C@H](C)CO)C[C@@H]2C)cc1 | inactive
67 | C[C@@H]1CCCCO[C@H](CN(C)Cc2ccc(C(F)(F)F)cc2)[C@H](C)CN([C@H](C)CO)C(=O)c2cc(NC(=O)C3CCCCC3)ccc2O1 | inactive
68 | Cc1nn(C)cc1NC(=O)C[C@H]1CC[C@H]2[C@@H](COc3ccc(NC(=O)C4CCOCC4)cc3C(=O)N2C)O1 | inactive
69 | C[C@@H]1CN([C@@H](C)CO)C(=O)c2cc(NC(=O)CCCCCC(=O)Nc3ccccc3N)ccc2O[C@@H]1CN(C)CC1CCCCC1 | inactive
70 | C=C1C[C@]23CC[C@@H]4[C@@](C)(CCC[C@@]4(C)C(=O)O)[C@H]2CC[C@H]1C3 | active
71 | Cl.Cl.OCCN1CCN(CCCN2c3ccccc3Sc3ccc(C(F)(F)F)cc32)CC1 | active
72 | C[C@@H]1CN([C@@H](C)CO)C(=O)c2cc(NC(=O)C3CC3)ccc2O[C@H]1CN(C)S(=O)(=O)c1ccc(Cl)cc1 | inactive
73 | COc1cccc(S(=O)(=O)Nc2ccc3c(c2)OC[C@H](C)N(C(=O)Cc2cccnc2)C[C@H](C)[C@@H](OC)CN(C)C3=O)c1 | inactive
74 | COc1cccc(S(=O)(=O)Nc2ccc3c(c2)C(=O)N(C)C[C@H](OC)[C@H](C)CN(C(=O)Cc2cccnc2)[C@@H](C)CO3)c1 | inactive
